Tests used:
[1] = target: T1, Aspartate--tRNA(Asp/Asn) ligase (Mycobacterium tuberculosis (strain ATCC 25618 / H37Rv)) (UniProt P9WFW3); assay: Assay for Asp RNA synthetase-1 from Mycobacterium tuberculosis; assay type: functional; set-up: scale not given: direction of the effect not stated beside the values; settings: 30 µM; further: in the data most compounds retested in dose-response had high values
T1 sequence (whole entry): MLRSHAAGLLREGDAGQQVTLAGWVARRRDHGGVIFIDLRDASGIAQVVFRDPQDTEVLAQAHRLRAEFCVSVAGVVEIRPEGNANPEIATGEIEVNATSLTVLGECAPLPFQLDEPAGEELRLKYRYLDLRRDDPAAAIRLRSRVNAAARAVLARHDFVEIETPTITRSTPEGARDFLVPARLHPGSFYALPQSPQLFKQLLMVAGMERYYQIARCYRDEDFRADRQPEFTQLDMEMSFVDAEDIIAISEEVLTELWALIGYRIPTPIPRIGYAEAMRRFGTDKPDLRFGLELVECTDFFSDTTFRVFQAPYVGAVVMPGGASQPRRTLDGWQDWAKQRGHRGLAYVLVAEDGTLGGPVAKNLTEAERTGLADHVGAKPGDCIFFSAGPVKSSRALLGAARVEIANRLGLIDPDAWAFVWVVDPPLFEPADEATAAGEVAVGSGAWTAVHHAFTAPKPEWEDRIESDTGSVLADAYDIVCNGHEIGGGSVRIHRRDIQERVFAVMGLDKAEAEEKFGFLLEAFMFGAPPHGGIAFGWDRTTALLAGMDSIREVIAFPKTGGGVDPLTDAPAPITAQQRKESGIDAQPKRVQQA

[2] = target: Shiga toxin 2 (Escherichia coli O157:H7) (UniProt P09385+P09386); assay: E. coli 0.157:H7 Shiga Toxin SOP - stx2 screening assay; assay type: functional; set-up: scale not given: direction of the effect not stated beside the values; settings: 30 µM

Row | Structure (SMILES) | Percent Effect [1] [%] | Percent Effect [2] [%]
1 | Cc1ccccc1N1CC2(CCN(S(=O)(=O)c3cccs3)C2)CC1=O (stereo not drawn) | 0.41 | -0.82
2 | O=C([C@@H]1CCO[C@@H]2CCN(Cc3cccnc3)C[C@H]21)N1CCCCO1 | 6.53 | -26.6
3 | Cc1cc(C(=O)NCc2ccc(N3CCCC(C(N)=O)C3)cc2)[nH]n1 (stereo not drawn) | -3.98 | -16.8
4 | CCc1nnsc1C(=O)NCCn1nc2ccccn2c1=O | -6.91 | -19.6
5 | COc1cccc(CN(C)C(=O)CSc2ccc3c(c2)OCCO3)c1 | 0.12 | 7.23
6 | Cc1cc(C)n(C2CCCN(C(=O)CCNS(C)(=O)=O)C2)n1 (stereo not drawn) | -0.16 | -20
7 | CN(Cc1ccccc1O)C(=O)NC1CCCN(c2ncccn2)C1 (stereo not drawn) | -4.06 | 34
8 | CN1CCC(c2ncc3c(n2)CCN(C(=O)CC2C=CCC2)C3)CC1 (stereo not drawn) | 0.956 | -1.54
9 | COc1ccc(CN2C[C@@H]3COC[C@]3(CN(C)C)C2)cc1 | 2.52 | 3.85
10 | CCCC(=O)N1CCC(O)(Cn2c(CC)nc3ccccc3c2=O)CC1 | 0.164 | 0.775
11 | O=C(N[C@@H]1CCNC[C@H]1O)c1ccc(F)c(Cl)c1 | -0.19 | 12.3
12 | CC(C)COCC(NC(=O)c1cccnc1)c1ccco1 (stereo not drawn) | 2.37 | 21
13 | CN(Cc1ncc(C(C)(C)C)o1)C1CCCN(c2cccnn2)C1 (stereo not drawn) | 0.143 | -9.94
14 | CCS(=O)(=O)N(C)c1ccc(C(=O)N2CCCC(C)C2)cc1 (stereo not drawn) | -3.31 | -3.21
15 | CCN1CCO[C@]2(CCC[C@H]2COCc2csc(C)n2)C1 | -0.869 | 7.16
16 | Cc1cccnc1NC(=O)CC1(Cn2cnnn2)CCCCC1 | 7.1 | 2.81
17 | Cc1ncc2c(n1)CN(Cc1nnc(Cc3ccccc3)o1)CC2 | 0.379 | -26.9
18 | O=C1CCCN1Cc1nnc2n1CCN(Cc1ccoc1)CC2 | 1.71 | -17.6
19 | CC(COc1ccc(F)cc1F)NC(=O)NCCN1CCOCC1 (stereo not drawn) | -1.71 | -3.82

Source: ChEMBL document CHEMBL3988442, “University of Dundee, Small-Polar-MMV Screening Library” (2021)
